# High-throughput results deposited in PubChem by National Center for Advancing Translational Sciences (NCATS).
# The list is not random: actives were taken first. Their share in the collection is about 2.4%.
# GLS inhibitor: blocks human kidney-isoform glutaminase activity; O94925; GLS enzymatic activity, qHTS titration; Potency, µM (top dose mostly 45.5 µM), without a hit: top-dose activity change, negative = inhibition, most hits filed as inhibitors; actives 0.21% (n = 410,000); AID 624170; further: on the % scale 0 is the no-effect control and ±100 the full control effect
# Target sequence (O94925 whole entry, looked up, canonical isoform): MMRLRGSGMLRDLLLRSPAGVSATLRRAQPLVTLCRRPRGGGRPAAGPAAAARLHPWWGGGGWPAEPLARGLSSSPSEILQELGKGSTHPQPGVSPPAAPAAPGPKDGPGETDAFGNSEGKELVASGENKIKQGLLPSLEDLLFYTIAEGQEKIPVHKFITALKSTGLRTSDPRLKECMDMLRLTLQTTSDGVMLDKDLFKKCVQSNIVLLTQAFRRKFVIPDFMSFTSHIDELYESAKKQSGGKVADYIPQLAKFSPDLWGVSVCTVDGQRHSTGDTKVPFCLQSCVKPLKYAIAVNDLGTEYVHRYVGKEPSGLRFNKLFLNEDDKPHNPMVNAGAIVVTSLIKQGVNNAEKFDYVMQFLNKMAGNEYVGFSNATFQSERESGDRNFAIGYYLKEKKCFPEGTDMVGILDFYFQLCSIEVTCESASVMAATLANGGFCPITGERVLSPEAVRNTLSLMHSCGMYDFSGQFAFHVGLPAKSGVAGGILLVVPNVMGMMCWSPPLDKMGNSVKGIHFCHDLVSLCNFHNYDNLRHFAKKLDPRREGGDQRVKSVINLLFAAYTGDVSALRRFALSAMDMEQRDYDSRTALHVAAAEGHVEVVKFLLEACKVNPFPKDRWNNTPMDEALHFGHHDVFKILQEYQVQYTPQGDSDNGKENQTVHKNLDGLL
#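 Assay buffer: 45 mM KH2PO4 pH 8.2, 0.02% Tween-20. hKGA acts on L-glutamine (1 mM solution added); product glutamate is reported by an oxidase/peroxidase Amplex Red coupling, with fluorescence taken at baseline and 30 min.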
# Pol iota inh: inhibitors of human DNA polymerase iota; Q9UNA4; Pol iota fluorescent replication assay, 10 min; actives 1% (n = 390,000); Potency, µM (top dose mostly 115 µM), for inactives: at the top dose activity, negative = inhibition, hits mostly inhibitors
#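 Pol iota at 10 nM preincubated 15 min with compounds at room temperature; reaction started with fluorescent substrate, 50 nM final. Fluorescence read kinetically at 0 and 10 min; buffer-only wells as negative control.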
# Pol kappa inh: blocks human DNA polymerase kappa activity | Q9UBT6 | purified Pol kappa, fluorescent DNA synthesis assay, 10 min | Potency, µM (top dose mostly 107 µM), for the others: at the top dose activity, negative = inhibition, most hits filed as inhibitors | actives 0.53% (n = 400,000); further: on the % scale 0 is the no-effect control and ±100 the full control effect
#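 Activity was followed as the change in fluorescence between reads at 0 and 10 min after starting the reaction with 50 nM substrate. Beforehand, 10 nM polymerase had been preincubated with compound for 15 min at room temperature.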
# POLH inh: inhibitors of human DNA polymerase eta; Q9Y253; recombinant Pol eta, fluorescent DNA replication assay; Potency, µM (titrated, usually from 114 µM), for inactives: at the top dose activity change, negative = inhibition, hits mostly inhibitors; actives 1.2% (n = 390,000); AID 588591; further: on the % scale 0 is the no-effect control and ±100 the full control effect
#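 Pol eta at 10 nM preincubated with compounds 15 min at room temperature; reaction started with fluorescent substrate (50 nM final) and read kinetically at 0 and 10 min.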
# GCN5L2 inh: blocks human GCN5L2 histone acetyltransferase | Q92830 | GCN5L2 HAT assay, ThioGlo1 CoA-SH fluorescence | Potency, µM (top dose mostly 58.9 µM), for the others: top-dose activity change, negative = inhibition, usual class: inhibitors | AID 504327 | actives 0.21% (n = 390,000); further: on the % scale 0 is the no-effect control and ±100 the full control effect
#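 Titration-based screen in which CoA formation is detected via maleimide probe ThioGlo1 (50uM) turning fluorescent on thiol reaction; substrates H3(1-25) 75uM and acetyl-CoA 70uM, GCN5L2 20nM, 20 min incubation at room temperature.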
# Pol beta inh: DNA polymerase beta (human) inhibition | Potency, µM (series often up to 114 µM), for the others: top-dose activity change, negative = inhibition, actives largely listed as inhibitors | AID 485314 | Pol beta primer extension/strand displacement, fluorescence kinetic | actives 1.3% (n = 340,000); further: on the % scale 0 is the no-effect control and ±100 the full control effect
#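 Values derive from four-parameter Hill fits of normalized kinetic data: reads at 0 and 10 min following addition of 50 nM substrate to 10 nM Pol beta preincubated 15 min with compound.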
# * = called active by the depositor; ? = inconclusive; / = no result given; ! = not active in a repeat; [ ] = dose if it differs, or a comment. The call rests on the fitted dose curve; in most records, active means well fitted inhibition curve with a large enough effect; inconclusive means small, poorly fitted or top-dose-only effect, or another doubt; inactive means no such curve, though single readings can be large or run the other way. Potency means the concentration at half of the fitted maximal effect.
SMILES,GLS inhibitor,Pol iota inh,Pol kappa inh,POLH inh,GCN5L2 inh,Pol beta inh
CC(C)CCNC(=O)c1c[nH]c2ccc(S(=O)(=O)N3CCC4(CC3)OCCO4)cc2c1=O,4%,7%,-3%,-1%,-3%,35µM*
CCN(CC(=O)Nc1ccc(OC)cc1)C(=O)Cc1cccs1,5%,32µM*,?,56µM*,-28%,/
COc1ccc(C(=O)COC(=O)CCNS(=O)(=O)c2ccccc2)c(OC)c1,0%,50µM*,-22%,?,-4%,/
Nc1ccc2cc3ccc(N)cc3nc2c1,0%,/,9.5µM*,/,?,/
O=c1nc2ccccc2c(NS(=O)(=O)c2ccc(Cl)cc2)n1-c1ccccc1,2%,7%,-20%,10%,3.2µM*,-2%
CCC(C)NC(=O)CNC(=O)c1nn(-c2ccc(OC)c(Cl)c2)c(=O)c2ccccc12 (stereo not given),7%,-21%,-3%,4%,-10%,15%
Nc1cc(C(=O)O)c(N)c2c1C(=O)c1ccccc1C2=O,?,20µM*,?,20µM*,-19%,?
Cc1ccc(CNc2ccc3nnc(-c4ccccc4)n3n2)cc1,-9%,28%,0%,?,-2%,56µM*
O=C(N/N=C/c1ccc(OC(=O)c2cccc(F)c2)cc1)c1cccnc1,0%,89%,-10%,-9%,-7%,?
CCN(CC)c1ccc(NS(=O)(=O)c2cc3[nH]c(=O)c(=O)[nH]c3cc2C)c(C)c1,52%,?,?,-24%,-12%,50µM*
O=C(C[n+]1cccc(Br)c1)c1ccc2ccccc2c1,/,10%,-9%,/,/,/
COc1cc(NC(=O)C(CC(C)C)NS(=O)(=O)c2ccc3c(c2)CCCC(=O)N3)cc(OC)c1 (stereo not given),-3%,4%,0%,?,-10%,1%
O=C(NCc1ccc(F)cc1)c1c(O)c2cccc3c2n(c1=O)CCC3,6%,-4%,-8%,-2%,-2%,26%
CCCCC[C@H](O)/C=C/C1=C(CCCCCCC(=O)O)C(=O)CC1,?,45µM*,50µM*!,25µM*,-4%,?
C=C1c2c(Cl)ccc(O)c2C(O)=C2C(=O)[C@@]3(O)C(O)=C(C(N)=O)C(=O)[C@@H](N(C)C)[C@@H]3[C@@H](O)[C@H]12,?,/,2.5µM*,/,6.3µM*,/
Cc1nc2ccc(S(=O)(=O)N(C)CC(=O)Nc3ccc(C(C)C)cc3)cc2s1,-1%,27%,-2%,/,0%,0%
O=S(=O)(Nc1ccc(O)c2ccccc12)c1cccs1,11µM*,?,-10%,3%,-3%,-9%
O=c1cc(-c2ccccc2)oc2c1ccc1ccccc12,/,/,-11%[19.4 µM],/,/,/
N#C/C(=C/c1ccccc1OCc1ccc(F)cc1)c1ccc(C(=O)O)cc1,25%,5%,-1%,-5%,-9%,-20%
CCOc1cc(/C=N/N2CCN(Cc3ccccc3)CC2)ccc1O,?,92%,-8%,-14%,-2%,3%
Cc1c(O)ccc2c(CC(=O)N[C@@H](Cc3ccc(O)cc3)C(=O)O)cc(=O)oc12,34%,?,-8%,-7%,-9%,-11%
CCOP(=O)(c1ccccc1)C1(C#N)CC1 (stereo not given),-10%,33%,-2%,-5%,1%,44%
COC(=O)c1cn(CCOc2ccccc2F)c2ccccc12,1%,0%,-20%,-11%,-14%,89µM*
COc1ccccc1/C=C1/C(=O)N(c2ccccc2)N=C1C,?,?,-6%,13%,-1%,1%
CCOC(=O)c1nn(-c2ccc(OCC)cc2)c(C)c1C(C)=O,2%,27%,-4%,89µM*,-1%,14%
SMILES,GLS inhibitor,Pol iota inh,Pol kappa inh,POLH inh,GCN5L2 inh,Pol beta inh
S=c1[nH]nc(Nc2cccc(Cl)c2)s1,-2%,-1%,-11%,-6%,22µM*,4%
Cc1ccc2c(c1)sc[n+]2Cc1ccccc1,25%,45µM*,-13%,-10%,-5%,22%
CCOC(=O)/C(C#N)=C\c1ccco1,-7%,?,-20%,-8%,-3%,40µM*
COc1ccc(-c2csc(NC(=O)c3ccccc3NS(=O)(=O)c3ccc(C)cc3)n2)cc1,15%,32µM*,?,20µM*,-29%,?
Cc1cc(-c2ccc(C)c(S(=O)(=O)N(C)c3ccc(C)c(C)c3)c2)on1,2%,11%,-11%,-20%,-10%,2%
CCc1cc2c(=O)n(Cc3ccco3)c(SCc3c(C)noc3C)nc2s1,2%,14µM*,-12%,-19%,-15%,0%
Nc1cc2sc(-c3ccc(C(=O)O)cc3)nc2cc1Cl,1%,?,-31%,32µM*,?,?
CCCS(=O)(=O)Nc1cccc(-c2cn3ccc(C)cc3n2)c1,12%,-13%,7%,-6%,-2%,30%
N#Cc1ccsc1NC(=O)COc1ccc(-c2nnco2)cc1,-7%,?,-41%,20µM*,-2%,?
COc1cc(/C=N/Nc2ccc(C(=O)O)cc2)cc(OC)c1OC,19%,51%,8%,-6%,-11%,14%
O=C(Nc1cccc(-c2cscn2)c1)C1CCN(Cc2ccc(CO)o2)CC1,15%,50µM*,?,2%,0%,16%
Cc1cc2nn(-c3cccc4ccccc34)nc2cc1N,-3%,17%,-2%,?,-4%,5%
C=CCOc1c(Br)cc(/C=C2/C(=O)ON=C2C)cc1OC,-11%,89µM*,-3%,-12%,-7%,0%
CCS(=O)(=O)Nc1cc2c3c(c1)CCN3C(=O)CC2,-3%,25µM*,79µM*,-15%,-7%,7%
Cc1cccc(CC(=O)Nc2ccc3nc(N4CCC(C)CC4)cc(C)c3c2)c1,-14%,36%,-6%,-7%,-5%,-8%
COc1ccc(CC(=O)N2CCCc3ccccc32)cc1,-15%,-4%,-8%,-13%,29%,2%
